Measured values reported in PubChem BioAssay (EPA / NIEHS).
Active and inactive are the calls of the source. Rule for the calls: active = hit-call score of the fitted dose curve at least 0.9, where 1 is the maximum; inactive = score below 0.9.

Key:
Details in all cases: mRNA level, 48 h; actives raise or lower the signal
[1] = read-out: growth arrest and DNA damage 45 (GADD45G), GADD45G (gene 10912); experiment: LTEA_HepaRG_GADD45G: Life Technologies and Expression Analysis (LTEA) Assay for growth arrest and DNA damage 45 (GADD45G) using HepaRG (AID 2283499)
How it was run: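 HepaRG, 48 h exposure, top 100 uM, half-log 8-point series, 0.5% DMSO vehicle, duplicates. Readout: GADD45G transcript by qRT-PCR (Fluidigm array), housekeeping-normalised (ACTB/GAPDH/POLR2A). Bidirectional curve fit vs DMSO baseline.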

[2] = read-out: Glutamate-cysteine ligase regulatory (GCLM), GCLM (gene 2730); experiment: LTEA_HepaRG_GCLM: Life Technologies and Expression Analysis (LTEA) Assay for Glutamate-cysteine ligase regulatory (GCLM) using HepaRG (AID 2283500)
How it was run: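 HepaRG, 48 h dosing, 100 uM top, half-log x8, 0.5% DMSO vehicle. Readout: GCLM mRNA by TaqMan qRT-PCR, housekeeping-normalized (ACTB/GAPDH/POLR2A). Curves fit bidirectionally vs DMSO baseline.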

[3] = read-out: Glutathione S-transferase M3 (GSTM3), GSTM3 (gene 2947); experiment: LTEA_HepaRG_GSTM3: Life Technologies and Expression Analysis (LTEA) Assay for Glutathione S-transferase M3 (GSTM3) using HepaRG (AID 2283501)
How it was run: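 qRT-PCR read-out of GSTM3 transcript, normalized to three housekeeping genes, from human HepaRG cells after 48 h chemical exposure. Eight-point half-log series, top 100 uM, 0.5% DMSO vehicle; gain or loss fitted relative to DMSO baseline.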

[4] = read-out: Heat shock 70 kDa protein 1 (HSPA1A), gene 3303; experiment: LTEA_HepaRG_HSPA1A: Life Technologies and Expression Analysis (LTEA) Assay for Heat shock 70 kDa protein 1 (HSPA1A) using HepaRG (AID 2283502)
How it was run: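 HepaRG, 48 h exposure, 8-pt half-log CRC from 100 uM in 0.5% DMSO, duplicates. Readout: TaqMan qRT-PCR of HSPA1A mRNA, housekeeping-normalized (ACTB/GAPDH/POLR2A). Bidirectional fit vs 0.5% DMSO baseline.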

[5] = read-out: Hypoxia-inducible factor 1-alpha (Homo sapiens) (UniProt Q16665); experiment: LTEA_HepaRG_HIF1A: Life Technologies and Expression Analysis (LTEA) Assay for Hypoxia-inducible factor 1 (HIF1A) Trancription factor using HepaRG (AID 2283503)
How it was run: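 Gain- or loss-of-signal HIF1A mRNA changes are fitted against a DMSO baseline. HepaRG cultures receive eight concentrations, highest 100 uM, for 48 h in serum-free induction medium with 0.5% DMSO.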

[6] = read-out: 3-Hydroxy-3-Methylglutaryl-CoA Synthase 2 (HMGCS2), HMGCS2 (gene 3158); experiment: LTEA_HepaRG_HMGCS2: Life Technologies and Expression Analysis (LTEA) Assay for 3-Hydroxy-3-Methylglutaryl-CoA Synthase 2 (HMGCS2) using HepaRG (AID 2283504)
How it was run: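 qRT-PCR read-out of HMGCS2 transcript, normalised to three housekeeping genes, in HepaRG cells after 48 h chemical exposure. Eight-point curves from 100 uM, half-log dilutions, 0.5% DMSO vehicle; gain or loss fitted relative to DMSO baseline.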

HGF (gene 3082) = experiment: LTEA_HepaRG_HGF: Life Technologies and Expression Analysis (LTEA) Assay for Hepatocyte Growth Facto (HGF) using HepaRG (AID 2283505)
How it was run: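 HepaRG, 48 h dosing, 8-pt half-log series from 100 uM in 0.5% DMSO, duplicates. Readout: TaqMan qRT-PCR of HGF mRNA, housekeeping-normalized; bidirectional curve fit vs DMSO baseline.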

[7] = read-out: Insulin Like Growth Factor 1 (IGF1), IGF1 (gene 3479); experiment: LTEA_HepaRG_IGF1: Life Technologies and Expression Analysis (LTEA) Assay for Insulin Like Growth Factor 1 (IGF1) using HepaRG (AID 2283506)
How it was run: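 qRT-PCR readout of IGF1 mRNA, normalized to three housekeeping genes, after 48 h chemical exposure of HepaRG cells. Concentrations: 8-point half-log series, top 100 uM, 0.5% DMSO vehicle. Gain or loss fitted against DMSO baseline.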

[8] = read-out: Intercellular Adhesion Molecule 1 (ICAM1), ICAM1 (gene 3383); experiment: LTEA_HepaRG_ICAM1: Life Technologies and Expression Analysis (LTEA) Assay for Intercellular Adhesion Molecule 1 (ICAM1) using HepaRG (AID 2283507)
How it was run: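 HepaRG, 48 h exposure, 8-pt half-log series from 100 uM, 0.5% DMSO vehicle, duplicates. Readout: TaqMan qRT-PCR mRNA, housekeeping-normalized (ACTB/GAPDH/POLR2A). Bidirectional curve fit vs DMSO baseline.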

[9] = read-out: Insulin-like growth factor-binding protein 1 (IGFBP1), IGFBP1 (gene 3484); experiment: LTEA_HepaRG_IGFBP1: Life Technologies and Expression Analysis (LTEA) Assay for Insulin-like growth factor-binding protein 1 (IGFBP1) using HepaRG (AID 2283508)
How it was run: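 qRT-PCR mRNA read-out (TaqMan, Fluidigm array), normalised to three housekeeping genes; HepaRG cells, 48 h exposure, 8-pt half-log series from 100 uM, 0.5% DMSO vehicle; bidirectional curve fit vs DMSO baseline.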

[10] = read-out: Interleukin 6 (IL6), IL6 (gene 3569); experiment: LTEA_HepaRG_IL6: Life Technologies and Expression Analysis (LTEA) Assay for Interleukin 6 (IL6) using HepaRG (AID 2283509)
How it was run: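 Transcript levels, normalized to three housekeeping genes, were quantified by qRT-PCR after 48 h chemical treatment of HepaRG cells. Eight-point half-log series from 100 uM in 0.5% DMSO, duplicates. Fitted both directions against DMSO baseline.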

[11] = read-out: Interleukin 6 Receptor (IL6R), IL6R (gene 3570); experiment: LTEA_HepaRG_IL6R: Life Technologies and Expression Analysis (LTEA) Assay for Interleukin 6 Receptor (IL6R) using HepaRG (AID 2283510);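 for AC50: differentiated human HepaRG liver cells in serum-free induction medium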
How it was run: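 HepaRG, 48 h exposure, 8-pt half-log series, top 100 uM, 0.5% DMSO vehicle, duplicates. Read-out: TaqMan qRT-PCR of IL6R transcript, housekeeping-gene normalized. Gain or loss fitted relative to DMSO baseline.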

[12] = read-out: Potassium channel subfamily K member 1 (KCNK1), KCNK1 (gene 3775); experiment: LTEA_HepaRG_KCNK1: Life Technologies and Expression Analysis (LTEA) Assay for Potassium channel subfamily K member 1 (KCNK1) using HepaRG (AID 2283511)
How it was run: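 KCNK1 transcript measured by TaqMan qRT-PCR against three housekeeping genes, after HepaRG cells were treated 48 h with eight half-log concentrations (top 100 uM, 0.5% DMSO). Curves fitted bidirectionally relative to vehicle.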

[13] = read-out: Keratin 19 (KRT19), KRT19 (gene 3880); experiment: LTEA_HepaRG_KRT19: Life Technologies and Expression Analysis (LTEA) Assay for Keratin 19 (KRT19) using HepaRG (AID 2283512)
How it was run: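 HepaRG, 48 h chemical exposure, 8-pt half-log CRC from 100 uM, 0.5% DMSO vehicle, duplicates. Readout: TaqMan qRT-PCR of KRT19 mRNA, housekeeping-normalized (ACTB/GAPDH/POLR2A). Bidirectional fit vs DMSO baseline.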

[14] = read-out: JUN Transcription Factor, JUN (gene 3725); experiment: LTEA_HepaRG_JUN: Life Technologies and Expression Analysis (LTEA) Assay for JUN Transcription Factor using HepaRG (AID 2283513)
How it was run: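 HepaRG, 48 h exposure, 8-pt half-log series top 100 uM, 0.5% DMSO, duplicate. JUN mRNA by qRT-PCR (Fluidigm), housekeeping-normalized (ACTB/GAPDH/POLR2A); bidirectional curve fit vs DMSO baseline.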

[15] = read-out: Lipase C (LIPC), LIPC (gene 3990); experiment: LTEA_HepaRG_LIPC: Life Technologies and Expression Analysis (LTEA) Assay for Lipase C (LIPC) using HepaRG (AID 2283514)
How it was run: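 LIPC expression was quantified by qRT-PCR against three housekeeping genes (ACTB, GAPDH, POLR2A). Differentiated human HepaRG cells received eight half-log doses (top 100 uM, 0.5% DMSO) in duplicate for 48 h; fitting bidirectional relative to DMSO.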

[16] = read-out: Lipoprotein lipase (LPL), LPL (gene 4023); experiment: LTEA_HepaRG_LPL: Life Technologies and Expression Analysis (LTEA) Assay for Lipoprotein lipase (LPL) using HepaRG (AID 2283515)
How it was run: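 LPL transcript levels quantified by TaqMan qRT-PCR against three housekeeping genes after 48 h chemical treatment of HepaRG cells. Eight-point half-log series from 100 uM in 0.5% DMSO, tested in duplicate; bidirectional fitting versus vehicle.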

[17] = read-out: MicroRNA 122 (MIR122), gene 406906; experiment: LTEA_HepaRG_MIR122: Life Technologies and Expression Analysis (LTEA) Assay for MicroRNA 122 (MIR122) using HepaRG (AID 2283516); note: the transcript read is the microRNA miR-122
How it was run: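 qRT-PCR read-out (TaqMan, Fluidigm array), normalized to three housekeeping genes; HepaRG cells dosed 48 h at 8 concentrations up to 100 uM in 0.5% DMSO, duplicate; gain or loss fitted against DMSO baseline.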

[18] = read-out: matrix metalloproteinase-10 (MMP10), MMP10 (gene 4319); experiment: LTEA_HepaRG_MMP10: Life Technologies and Expression Analysis (LTEA) Assay for matrix metalloproteinase-10 (MMP10) using HepaRG (AID 2283517)
How it was run: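 Expression measured by TaqMan qRT-PCR with ACTB/GAPDH/POLR2A normalisation after 48 h chemical exposure of HepaRG cells. Eight half-log concentrations, top 100 uM, 0.5% DMSO vehicle, duplicates; gain or loss fitted against vehicle.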

Measured: AC50

Chain of Hypoxia-inducible factor 1-alpha (Homo sapiens) (Q16665 whole entry, looked up): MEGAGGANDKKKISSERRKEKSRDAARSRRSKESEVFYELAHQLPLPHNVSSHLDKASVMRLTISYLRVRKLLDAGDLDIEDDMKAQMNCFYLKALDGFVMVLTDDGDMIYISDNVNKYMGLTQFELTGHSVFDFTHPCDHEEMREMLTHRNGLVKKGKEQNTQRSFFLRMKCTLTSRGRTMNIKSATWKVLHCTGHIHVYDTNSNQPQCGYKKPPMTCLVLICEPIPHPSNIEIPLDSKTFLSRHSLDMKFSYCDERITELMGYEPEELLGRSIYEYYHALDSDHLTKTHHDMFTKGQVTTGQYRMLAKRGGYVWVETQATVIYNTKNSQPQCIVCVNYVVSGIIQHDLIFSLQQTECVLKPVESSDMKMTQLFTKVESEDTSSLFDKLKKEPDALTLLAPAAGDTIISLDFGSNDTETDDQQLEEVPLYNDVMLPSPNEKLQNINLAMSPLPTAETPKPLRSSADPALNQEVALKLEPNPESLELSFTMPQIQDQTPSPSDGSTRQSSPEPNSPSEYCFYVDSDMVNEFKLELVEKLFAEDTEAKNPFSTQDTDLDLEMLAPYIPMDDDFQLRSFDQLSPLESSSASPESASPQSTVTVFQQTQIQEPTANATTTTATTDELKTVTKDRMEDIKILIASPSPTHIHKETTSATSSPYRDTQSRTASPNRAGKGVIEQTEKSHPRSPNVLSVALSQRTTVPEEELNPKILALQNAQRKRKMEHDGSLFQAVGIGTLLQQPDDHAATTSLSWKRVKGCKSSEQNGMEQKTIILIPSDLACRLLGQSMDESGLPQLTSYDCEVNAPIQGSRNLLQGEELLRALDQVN

C[C@]12C[C@H](O)[C@H]3[C@@H](CCC4=CC(=O)CC[C@@]43C)[C@@H]1CC[C@@H]2C(=O)CO
inactive: [1] | [2] | [3] | [4] | [5] | [6] | HGF (gene 3082) | [7] | [8] | [9] | [10] | [11] | [12] | [13] | [14] | [15] | [16] | [17] | [18]

COC(=O)c1ccc(I)cc1S(=O)(=O)NC(=O)Nc1nc(C)nc(OC)n1
inactive: [1] | [2] | [3] | [4] | [6] | HGF (gene 3082) | [7] | [8] | [9] | [10] | [11] | [12] | [13] | [14] | [15] | [16] | [17] | [18]

Oc1ccc(C(c2ccc(O)cc2)C(Cl)(Cl)Cl)cc1
inactive: [2] | [3] | [7] | [12]
active: [1] 78.9 µM | [4] 94.5 µM | [5] 79.5 µM | [6] 92.8 µM | HGF (gene 3082) 83.7 µM | [8] 79.3 µM | [9] 88.5 µM | [10] 77.1 µM | [11] 87.8 µM | [13] 50 µM | [14] 91.7 µM | [15] 78.8 µM | [16] 85 µM | [17] 87.5 µM | [18] 78.6 µM

COc1c(Cl)ccc(Cl)c1C(=O)O
inactive: [1] | [2] | [3] | [4] | [5] | [6] | HGF (gene 3082) | [7] | [8] | [9] | [10] | [11] | [12] | [13] | [14] | [15] | [16] | [17] | [18]

CCCN(CCC)C(=O)SCC
inactive: [1] | [2] | [3] | [4] | [5] | [6] | HGF (gene 3082) | [7] | [8] | [9] | [10] | [11] | [12] | [13] | [14] | [15] | [16] | [17] | [18]
